# In the library only some 4.1% were active in any assay of this set; here they are far more common.
# LMP1 NFkB inh – inhibitors of Epstein-Barr LMP1-induced NF-kappaB reporter; LMP1-induced NF-kappaB luciferase reporter cells, luminescence; inhibition, % at 12.5 µM; actives 0.69% (n = 350,000); AID 504558; in the data active = inhibition above about 41%;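 also: 0% = neutral control wells and 100% = reference inhibitor control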
# Peg3 prom inh – inhibitors of Peg3 promoter. AID 588405. HeLa PEG-Prom luciferase reporter, luminescence, overnight. inhibition, % at 20 µM. actives 1.7% (n = 360,000);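 active = inhibition of at least 50% at 20 µM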
# TRPM1 prom inh – MITF TRPM1 promoter inhibition in SK-MEL-5 cells; SK-MEL-5 TRPM1 promoter luciferase, 24 h; actives 0.83% (n = 330,000); inhibition, % at 12.5 µM; AID 488899;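 active = mean inhibition across replicates of 60% or more, whatever share of single replicates reaches that level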
# Shn3 3UTR inh – Schnurri-3 reporter inhibition in Clone20 osteoblasts. Clone20 osteoblast Shn3 3'UTR firefly luciferase, 24 h. inhibition, % at 12.5 µM. actives 0.52% (n = 360,000);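 active = mean inhibition of at least 75% with every replicate also reaching 75%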;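 also: 0% = median of neutral control wells and 100% = pilot-screen positive control compound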
# TWEAK-Fn14 inh – inhibitors of TWEAK-Fn14 interaction signaling. TWEAK-stimulated Fn14 reporter cells, luciferase luminescence, 8 h. inhibition, % at 10 µM. actives 2% (n = 360,000); in the data active = inhibition above about 50%
# TROY signal inh – inhibitors of TROY-dependent NF-kB signaling | Q293 LMP1-TROYcd NF-kB luciferase reporter, 4 h | inhibition, % at 10 µM | actives 0.98% (n = 360,000) | AID 1347056;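 active = compounds whose plate-normalised and pattern-corrected inhibition of the luciferase reporter signal at the single screening dose is 50% or more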
# * hit, by the source's call; ? = inconclusive; nt = not tested or not shown.
SMILES,LMP1 NFkB inh,Peg3 prom inh,TRPM1 prom inh,Shn3 3UTR inh,TWEAK-Fn14 inh,TROY signal inh
C=CC(=O)Nc1cccc(Oc2ncnc3[nH]cc(-c4cnc5ccccc5c4)c23)c1,12.3,42.4,30.8,32.1,65.4*,52.6*
Cc1cccc(-c2n[nH]c(=S)n2C)c1,-3.6,18.9,6.1,-10.3,-4.5,-5.5
O=C(Nc1nnc(SCc2ccc(F)cc2)s1)c1ccccn1,45.0*,64.6*,0.6,76.5,-15.6,32.8
COc1ccc(F)cc1S(=O)(=O)Nc1cccc(C(=O)O)c1,-1.6,5.8,5.4,11.3,-10.1,8.3
Cn1c(-c2ccccc2)n[nH]c1=S,-2.5,6.7,-15.2,9.9,85.1*,-9.6
S=C(Nc1ccccc1)Nc1ccc(OCc2ccccc2)cc1,-2.6,-36.9,-8.6,5.5,-15.6,-32.6
Cc1cc(C)n(CCC(=O)N/N=C/c2c(O)ccc3ccccc23)n1,55.7*,65.1*,?,97.3*,36.0,19.4
O=C(Nc1ccc(OC(F)F)c(Cl)c1)Nc1ccc2c(c1)OCO2,-6.2,-107.5,-43.9,-1.5,-17.6,32.0
CCOc1ccc(C2NC(=O)NC(C)=C2C(=O)OC)cc1C (stereo unspecified),-11.3,15.1,6.2,-2.2,-0.9,2.4
Nc1c(C(=O)N2CCOCC2)sc2nc3c(cc12)CCCC3,56.5*,36.3,55.3,47.1,-0.1,29.3
O=C(Nc1cccc(O)c1)C(Cc1ccccc1)N1C(=O)c2cccc3cccc(c23)C1=O (stereo unspecified),-6.5,65.9*,-6.3,-4.9,-25.0,10.0
CC(=O)c1ccc(N2CCN(c3ncccn3)CC2)c([N+](=O)[O-])c1,-4.5,-27.6,-16.9,4.9,32.2,-27.3
O=C(O)c1ccc(N2CC3CC(C2)c2cccc(=O)n2C3)c(NC(=S)Nc2ccc(Br)cc2)c1 (stereo unspecified),-24.0,-23.8,7.1,26.6,-46.2,-61.1
COc1ccc(CCNc2ncnc3c2oc2ccccc23)cc1OC,13.8,21.1,3.0,83.6,90.9*,57.3*
CCCCn1c(SCC(=O)Nc2cccc(OC)c2)nc2ccc(N3CCOCC3)cc2c1=O,-3.7,0.2,-2.0,-2.9,32.3,61.6*
COc1ccc(CCNC(=O)CSC2=NS(=O)(=O)c3cc(F)ccc3N2)cc1OC,-5.1,-18.5,nt,-13.2,-6.8,-14.0
CCN(CC)CCCNC(=O)c1ccc2c(Cl)c3c(nc2c1)CCCC3,8.6,61.2*,37.1,-0.5,-50.2,-12.6
CCCC(=O)N(C1CC(C)C(C#N)(C#N)C1(C#N)C#N)N(C)C (stereo unspecified),27.5,107.3*,82.8*,96.6*,5.5,28.1
O=C1Nc2cc(C(=O)NCCCN3CCCC3)ccc2S/C1=C/c1cccc(Cl)c1,-38.4,99.3*,nt,2.6,-11.0,1.9
Cc1cccc(NS(=O)(=O)c2cc(C(=O)OC(C)C(=O)NCc3ccc4c(c3)OCO4)ccc2C)c1 (stereo unspecified),5.1,36.4,3.3,58.1,52.8*,29.3
N#C/C(=C\Nc1ccccc1O)c1nc2ccccc2o1,-0.9,1.1,7.0,21.4,42.9,51.5*
O=C(c1ccco1)N1CCN(C(=O)C2CCCc3c2[nH]c2ccc(Cl)cc32)CC1 (stereo unspecified),19.2,23.8,6.1,-3.2,65.9*,nt
CC1(C(=O)Nc2cnc3ccccc3c2)CCN1CCc1ccccc1 (stereo unspecified),nt,50.9*,nt,16.2,14.6,29.4
CC(C)CN(C(=O)COC(=O)c1cnc(Cl)c(Cl)c1)c1c(N)n(Cc2ccccc2)c(=O)[nH]c1=O,-1.8,84.8*,4.2,3.9,15.1,28.3
Cn1nc(-c2ccccn2)nc2c(=O)n(C)c(=O)nc1-2,14.1,104.6*,103.8*,97.6*,102.2*,57.0*
SMILES,LMP1 NFkB inh,Peg3 prom inh,TRPM1 prom inh,Shn3 3UTR inh,TWEAK-Fn14 inh,TROY signal inh
CCCOC(=O)c1ccc(NC(=O)/C=C/c2cccs2)cc1,-2.6,-193.0,-44.1,-33.3,31.8,56.0*
Cc1ccc(CNC(=O)CSc2c3c(nc4ccc(Cl)cc24)CCCC3)o1,8.2,25.5,15.6,84.3*,-7.5,-17.1
CCC(CC)C(=O)OCC(=O)C1(O)CCC2C3CCC4=CC(=O)CCC4(C)C3C(O)CC21C (stereo unspecified),-2.6,-9.5,-3.3,-3.6,5.5,33.0
Cc1ccc(CNc2ccc3c(c2)ncn3C(C)C)cc1,-30.2,-258.1,-97.4,nt,2.6,-44.0
CCOC(=O)c1cc([N+](=O)[O-])sc1NC(=O)c1ccc(S(=O)(=O)N2CC3(C)CC2CC(C)(C)C3)cc1 (stereo unspecified),46.1*,46.0,75.5*,20.7,10.2,12.6
CCOC(=O)Cc1csc(N/N=C\c2ccc(N(C)C)cc2)n1,81.4*,-75.8,-12.1,7.4,72.8*,44.9
Cc1ccc(-c2nc3sc(C(N)=O)c(N)c3c3c2CCCC3)cc1,-2.4,26.1,-2.9,-13.3,-13.5,11.9
CC1=NOC(=O)/C1=C/c1ccc(-c2ccc(Cl)cc2)o1,-9.4,102.3*,99.4*,?,73.5*,77.7*
COc1ccc(S(=O)(=O)NC(=O)C2(C)CCN2C(=O)CC2CCCCC2)cc1OC (stereo unspecified),nt,-2.5,nt,-8.2,6.7,1.5
CCCCCCc1cc2cc(S(=O)(=O)c3ccc(F)cc3)c(=O)oc2cc1O,-7.1,42.7,-9.9,2.8,22.4,50.9*
COc1ccc(/C=N/Nc2nc(C)c([N+](=O)[O-])c(N(C)c3ccccc3)n2)cc1OC,10.9,13.0,0.4,0.6,81.5*,nt
CCN1CCN(CCCNC(=O)c2ccc3c(c2)NC(=O)c2ccccc2S3)CC1,-1.7,1.2,nt,-11.3,-6.5,-3.5
CC(=O)Nc1ccc(S(=O)(=O)N2CCN(Cc3cccc([N+](=O)[O-])c3)CC2)cc1,1.6,-0.1,-6.6,13.4,-13.7,21.3
COc1ccc(CC(N)c2csc(Nc3cc(NCCCO)ncn3)n2)cc1 (stereo unspecified),nt,13.9,nt,0.4,-2.9,-3.4
COc1cccc(OC)c1NC(=O)C1CCCN1C(=O)Nc1ccccc1Cl (stereo unspecified),2.6,-7.8,2.6,-6.6,24.8,1.5
Cc1ccc(SCCC(=O)OC(C(=O)NC(N)=O)C(C)C)cc1 (stereo unspecified),4.8,12.4,-4.7,-2.5,-14.6,-17.9
COc1ccc(N(C(=O)c2ccncc2)S(=O)(=O)c2ccc3c4c(cccc24)C(=O)N3C)cc1,-1.1,41.4,22.7,23.9,33.9,63.9*
CC1Cc2ccccc2N1C(=O)c1cc2sccc2n1Cc1ccc(F)cc1 (stereo unspecified),-9.0,54.0*,13.2,16.1,16.9,3.5
